Bioassay records from PubChem.
A selection: hits, their analogues and other compounds. The true share with any hit is near 3.4%.
PLC-beta3 inh – PLC-beta3 (human) inhibition, primary screen; Q01970; inhibition, % at 12.2 µM; Purified PLC-beta3, fluorogenic substrate, fluorescence; 370,000 tested, 0.18% active; in the data active = inhibition above about 11%
ADAM10 inh – inhibits human ADAM10 | O14672 | recombinant ADAM10, EDANS/DABCYL FRET peptide cleavage, 3 h | inhibition, % at 7 µM | 370,000 tested, 0.62% active;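 active = inhibition above a per-campaign cutoff equal to the mean of compounds falling between control-based bounds plus 3 SD, cut at about 20% in these data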
PLCg1 inh – inhibitors of human phospholipase C gamma1 | inhibition, % at 12.2 µM | 370,000 tested, 0.84% active | AID 720700 | purified PLC-gamma1, fluorogenic substrate, fluorescence | P19174
proKLK7 act – activates the human kallikrein-7 zymogen; P49862; purified proKLK7, EDANS-DABCYL substrate fluorescence; 100% is mature enzyme control, 0% vehicle; activation, % at 7 µM; 370,000 tested, 0.9% active; AID 652039;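 active = activation above the mean of all tested compounds plus 3 SD, computed per campaign excluding outliers beyond control limits, cut at about 13% in these data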
ADAM17 inh – inhibitors of human ADAM17 | P78536 | recombinant ADAM17, EDANS/DABCYL FRET peptide cleavage | inhibition, % at 6.95 µM | 370,000 tested, 0.83% active;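 active = inhibition above the mean of compounds lying between control limits plus 3 SD, set per campaign, cut at about 8.5% in these data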
sPLA2-III inh – Blocks human group III sPLA2 activity | Q9NZ20 | QFRET BODIPY PC-A2 liposome hydrolysis, fluorescence | inhibition, % at 12.2 µM | 370,000 tested, 0.56% active | AID 743126;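 active = inhibition above mean plus 3 SD of compounds lying within the high and low control bounds, cut at about 19% in these data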
Target sequence (Q9NZ20 whole entry, looked up): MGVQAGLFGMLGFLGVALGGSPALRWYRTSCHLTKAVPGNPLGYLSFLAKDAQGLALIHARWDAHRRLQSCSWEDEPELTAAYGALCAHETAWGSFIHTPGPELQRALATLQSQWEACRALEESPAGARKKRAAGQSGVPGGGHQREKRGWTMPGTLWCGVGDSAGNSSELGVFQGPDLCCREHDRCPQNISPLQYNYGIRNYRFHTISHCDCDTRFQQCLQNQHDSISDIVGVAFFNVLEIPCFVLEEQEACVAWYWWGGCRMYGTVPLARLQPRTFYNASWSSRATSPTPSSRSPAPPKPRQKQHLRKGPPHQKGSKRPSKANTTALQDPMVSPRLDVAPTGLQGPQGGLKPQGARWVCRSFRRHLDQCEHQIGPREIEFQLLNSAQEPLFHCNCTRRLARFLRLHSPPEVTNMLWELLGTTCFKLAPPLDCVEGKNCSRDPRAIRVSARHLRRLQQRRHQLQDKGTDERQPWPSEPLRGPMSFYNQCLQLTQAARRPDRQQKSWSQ
ADAM10 counter – ADAM10 inhibition, counter-screen for ADAM17 exosite hits; 2,900 tested, 47% active; shares compounds with ADAM17 inh; AID 743256; inhibition, % at 6.95 µM; recombinant ADAM10, EDANS/DABCYL FRET peptide cleavage, 3 h;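 active = mean inhibition over the triplicate runs exceeds the activity threshold set in the earlier primary screen, cut at about 20% in these data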
ADAM17 confirm – human ADAM17 inhibition, confirmation | shares compounds with ADAM17 inh | recombinant ADAM17, EDANS/DABCYL QFRET peptide cleavage | inhibition, % at 6.95 µM | 2,900 tested, 65% active;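 active = mean inhibition across replicates above the hit cutoff set in the primary screen, cut at about 8.5% in these data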
PLCgamma1 ctr – inhibits human PLC-gamma1 in PLC-beta3 counter-screen; shares compounds with PLCg1 inh; 3,300 tested, 3.1% active; purified PLC-gamma1, fluorogenic substrate, fluorescence; inhibition, % at 12.3 µM
PLCb3 confirm – human PLC-beta3 inhibition, confirmation; shares compounds with PLCg1 inh; purified PLC-beta3, fluorogenic substrate fluorescence; inhibition, % at 12.3 µM; 3,300 tested, 1% active; in the data active = inhibition above about 11%
sPLA2 confirm – human GIII-sPLA2 inhibition, confirmation; recombinant hGIII-sPLA2, BODIPY PC-A2 QFRET fluorescence; shares compounds with sPLA2-III inh; inhibition, % at 12.2 µM; 2,000 tested, 34% active;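 active = mean inhibition across triplicates above the hit cutoff set in the earlier primary screen, cut at about 19% in these data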
BODIPY interf – counter-screen for HGIII-sPLA2 inhibitors: 535nm fluorescence interference. inhibition, % at 12.2 µM. shares compounds with sPLA2-III inh. 2,000 tested, 8.5% active. BODIPY FL product fluorescence interference, QFRET;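 active = average inhibition above the solvent-only control mean plus 3 SD, cut at about 6% in these data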
Numbers stand for hits; – = inactive; · = not tested or not shown. Cut-off read from the data, not from the text of the source, unless noted: active = inhibition above about 9.5%; inactive = the rest.

SMILES	PLC-beta3 inh	ADAM10 inh	PLCg1 inh	proKLK7 act	ADAM17 inh	sPLA2-III inh	PLCgamma1 ctr	PLCb3 confirm	others
Cc1ccc(-n2c(SCC(=O)NNC(=S)Nc3ccccc3)nc3ccccc3c2=O)cc1	–	–	–	–	12	30	·	·	ADAM10 counter=37;ADAM17 confirm=11;sPLA2 confirm=26;BODIPY interf=–
CCc1ccc(NC(=O)c2ccc(C3SCC(=O)N3CCc3ccccc3)cc2)cc1 (stereo unspecified)	–	–	–	–	–	–	·	·
Cc1cc(C)nc(SCC(=O)Nc2ccc(S(=O)(=O)Nc3nccs3)cc2)n1	–	–	–	–	–	–	·	·
CCN(CC(=O)NC1CCS(=O)(=O)C1)S(=O)(=O)c1cc(C)ccc1C (stereo unspecified)	–	–	–	–	–	–	·	·
CCOC(=O)C1(Cc2ccccc2)CCCN(C2CCCC2)C1 (stereo unspecified)	–	–	–	–	–	–	·	·
O=C(CN1CCN(c2nc(-c3ccccc3)cs2)CC1)Nc1ccc(F)cc1F	–	–	–	–	–	–	·	·
NC(N)=NC1=NC(=O)C(Cc2ccccc2)S1 (stereo unspecified)	–	–	–	–	–	–	·	·
COc1ccc(CCN(C(=O)C(F)(F)F)C(C(=O)NC2CCCCC2)c2ccc(C)s2)cc1 (stereo unspecified)	–	–	10.6	–	9.1	–	–	–	ADAM10 counter=–;ADAM17 confirm=–
O=[N+]([O-])c1ccc(Cl)c(C2Nc3cccc4cccc(c34)N2)c1	–	32	–	–	11	32	·	·	ADAM10 counter=–;ADAM17 confirm=10;sPLA2 confirm=57;BODIPY interf=18
Cc1ccc(S(=O)(=O)CNC(=S)c2ccc3ccccc3c2)cc1	–	–	–	–	9.5	20	·	·	ADAM10 counter=65;ADAM17 confirm=37;sPLA2 confirm=24;BODIPY interf=–
CCC1Sc2ccccc2N(CC(=O)NCCC(C)C)C1=O (stereo unspecified)	–	–	13	–	–	–	–	–
COC(=O)c1ccc(C(C(=O)NCc2ccccc2)N(Cc2cccs2)C(=O)c2cnccn2)cc1 (stereo unspecified)	–	–	–	–	–	–	·	·
COc1ccc(F)cc1-c1cc(C(=O)NCc2ccc(F)cc2)[nH]n1	–	–	–	–	–	–	·	·
COc1cc(C=C2C(=O)C=CC2=O)ccc1O	16	–	30	–	–	–	–	–
COc1ccccc1NC(=O)c1c([N+](=O)[O-])c(C(C)(C)C)nn1C	–	–	11.9	–	8.6	–	–	–	ADAM10 counter=–;ADAM17 confirm=–
CCN=C1NC(c2cccc(F)c2)C(C(=O)OC)=C(C)N1Cc1ccccc1C(F)(F)F (stereo unspecified)	–	–	–	–	–	–	·	·
Cc1cccc(/C=N/n2c(-c3ccccc3)n[nH]c2=S)c1O	–	–	–	–	–	–	·	·
S=C(Nc1ccc(Oc2ccccc2)cc1)NC1CCCCC1	–	–	–	–	–	–	·	·
O=C(c1ccc(F)cc1)C1CCN(C(=S)Nc2ccccc2Cl)CC1	–	–	–	–	–	–	·	·
Cc1cccc(NCC(=O)NNC(=S)Nc2ccccc2)c1	–	–	–	–	12	23	·	·	ADAM10 counter=–;ADAM17 confirm=–;sPLA2 confirm=–;BODIPY interf=–
O=C(CCC(=O)N1CCN(S(=O)(=O)c2ccc(Cl)cc2)CC1)Nc1cccc(Br)c1	–	–	–	–	–	–	·	·
COc1ccc(NCC(=O)Nc2ccc(Br)cc2F)c(OC)c1	–	–	–	–	10	22	·	·	ADAM10 counter=27;ADAM17 confirm=9.3;sPLA2 confirm=23;BODIPY interf=–
O=C(Nc1cccc([N+](=O)[O-])c1)Nc1ccc2c(c1)OCCO2	–	–	10.2	–	8.9	–	–	–	ADAM10 counter=–;ADAM17 confirm=–
CCOC(=O)[C@H]1[C@H]2COc3ccc(OC)cc3[C@@H]2N2C(=O)c3ccc(C)cc3NC(=O)[C@@]12C	–	–	–	–	–	–	·	·
Cc1ccc(-n2c(=O)c3sccc3n(Cc3cc(=O)n4cc(Cl)ccc4n3)c2=O)cc1F	–	–	–	–	–	–	·	·
SMILES	PLC-beta3 inh	ADAM10 inh	PLCg1 inh	proKLK7 act	ADAM17 inh	sPLA2-III inh	PLCgamma1 ctr	PLCb3 confirm	others
COc1ccc2nc(Nc3ccc4c(c3)OCO4)sc2c1	–	–	–	–	9.8	86	·	·	ADAM10 counter=–;ADAM17 confirm=–;sPLA2 confirm=–;BODIPY interf=–
Cc1cccc(C2(c3cccc(C)c3)OC(=O)c3ccccc32)c1	–	–	14.2	–	9.6	–	–	–	ADAM10 counter=–;ADAM17 confirm=14.8
Cc1sc2ncn(CC(=O)NCCN3CCOCC3)c(=O)c2c1S(=O)(=O)N1CCC(C)CC1	–	–	11.2	–	–	–	–	–
COc1ccc(S(=O)(=O)NCC(c2ccco2)N2CCc3ccccc32)cc1 (stereo unspecified)	–	–	10.7	–	14.1	–	–	–	ADAM10 counter=–;ADAM17 confirm=12.4
C=CC(=O)Nc1cccc(Oc2nc(Nc3ccc(N4CCN(C)CC4)cc3OC)ncc2Cl)c1	–	–	–	–	–	–	·	·
O=C(Nc1nnc(-c2ccco2)o1)c1ccc([N+](=O)[O-])s1	–	–	–	–	–	–	·	·
COc1cccc(-c2noc(C(C)n3nc(C)c([N+](=O)[O-])c3C)n2)c1 (stereo unspecified)	–	–	10.8	–	13.1	–	–	–	ADAM10 counter=–;ADAM17 confirm=–
O=C(Cn1c(-c2ccccc2)noc1=O)Nc1ccc(N2CCCCCC2)cc1	–	–	–	–	11	–	·	·	ADAM10 counter=24;ADAM17 confirm=17
COc1ccc(N(C)C(=O)c2sc(Cl)nc2C)cc1	–	–	–	–	–	–	·	·
CC(c1nnc(SCn2nnc3ccccc3c2=O)n1-c1ccc(Cl)cc1)N(C)C (stereo unspecified)	12.1	–	–	–	–	–	–	–
COc1ccc2cc(C(N)=O)c(=Nc3ccccc3)oc2c1	–	–	–	–	–	–	·	·
CC(C)C1Nc2c(O)cc(Cl)c([N+](=O)[O-])c2C2C=CCC21 (stereo unspecified)	–	–	–	–	15	19	·	·	ADAM10 counter=21;ADAM17 confirm=14;sPLA2 confirm=–;BODIPY interf=10
C=CCN1C(=O)/C(=C/N(C)C)S/C1=N\S(=O)(=O)c1cccs1	12	–	–	–	–	–	–	–
CC(C)(C(=O)N1CCC1(C)C(=O)Nc1ccccc1Br)c1ccccc1 (stereo unspecified)	–	–	–	–	11	–	·	·	ADAM10 counter=–;ADAM17 confirm=–
O=C(Nc1ccccc1)c1cc(C2CCCCN2S(=O)(=O)c2ccccc2)on1 (stereo unspecified)	–	–	10.1	–	11.6	–	–	–	ADAM10 counter=–;ADAM17 confirm=–
O=C(COC(=O)CC1CC2CCC1C2)Nc1ccccc1[N+](=O)[O-] (stereo unspecified)	–	–	–	–	–	–	·	·
